According to PubChem BioAssay AID489043 (National Center for Advancing Translational Sciences (NCATS), 2010):
Inconclusive results are not listed. Active and inactive are the calls of the source. Calls come from the whole dose curve; as a rule, active = well fitted activation curve with a large enough effect; inconclusive = small, poorly fitted or top-dose-only effect; inactive = flat fitted curve, though single readings scatter.

Target: Relaxin receptor 2 (Homo sapiens) (UniProt Q8WXD0)
Test: qHTS Assay for Agonists of the Relaxin Receptor RXFP1: RXFP2 Hit Validation; note: nearly all actives have a fitted effect of over 65% in size
Conditions: HEK293 RXFP2 cAMP TR-FRET, 30 min; series mostly up to 115 µM; activation: at the top concentration
Summary of the method: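 Selectivity counter-assay for cAMP accumulation: RXFP2-HEK293 cells given compounds with Ro 20174 for 30 min at 37C, then lysed for TR-FRET cAMP detection. Data scaled to 29 nM porcine relaxin (100%); Hill-equation EC50.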
Potency is the fitted concentration of half-maximal effect.

Sequence of Relaxin receptor 2 (Homo sapiens) (Q8WXD0 whole entry, looked up): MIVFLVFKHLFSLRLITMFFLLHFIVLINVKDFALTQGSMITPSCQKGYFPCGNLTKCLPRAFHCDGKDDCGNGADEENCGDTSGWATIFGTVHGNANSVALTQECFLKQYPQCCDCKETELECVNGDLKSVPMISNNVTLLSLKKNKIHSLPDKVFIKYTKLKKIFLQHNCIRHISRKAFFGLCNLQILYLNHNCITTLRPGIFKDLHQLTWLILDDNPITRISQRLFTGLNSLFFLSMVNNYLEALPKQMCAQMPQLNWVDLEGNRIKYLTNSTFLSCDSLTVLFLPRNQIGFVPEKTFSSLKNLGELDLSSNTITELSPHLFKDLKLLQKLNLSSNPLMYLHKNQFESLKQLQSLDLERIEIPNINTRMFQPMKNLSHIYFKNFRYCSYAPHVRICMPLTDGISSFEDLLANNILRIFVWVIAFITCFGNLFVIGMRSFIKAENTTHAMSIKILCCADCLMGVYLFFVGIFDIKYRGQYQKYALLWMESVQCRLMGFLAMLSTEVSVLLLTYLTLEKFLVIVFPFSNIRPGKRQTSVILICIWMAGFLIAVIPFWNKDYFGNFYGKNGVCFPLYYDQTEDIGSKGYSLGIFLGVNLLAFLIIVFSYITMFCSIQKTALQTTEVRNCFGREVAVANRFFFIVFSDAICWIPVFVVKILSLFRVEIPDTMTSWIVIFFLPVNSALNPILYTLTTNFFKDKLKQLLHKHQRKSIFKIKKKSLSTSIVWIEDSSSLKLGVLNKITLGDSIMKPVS

SMILES	activation	Potency
O=C(O)c1cccc(CSc2nnc(Cc3ccccc3)o2)c1	3.94% [at 44.7 µM] (inactive)	
CN1C(=O)c2ccc(C(=O)Nc3ccc(Br)cn3)cc2C1=O		21.8 µM (active)
N#CCCSc1ncnc2c1oc1ccccc12		19.4 µM (active)
Cn1c(N)c(C(=O)CSc2nnc(NC3CCCCC3)s2)c(=O)n(C)c1=O	-14.8% (inactive)	
CCN(c1ccccc1)S(=O)(=O)c1ccc(OC)c(NC(=O)C2CC(=O)N(Cc3ccccc3)C2)c1 (stereo unspecified)	-2.75% (inactive)	
COc1ccc(S(=O)(=O)N2CCOCC2)cc1NC(=O)CSc1nnc2ccccn12		6.15 µM (active)
O=[N+]([O-])c1cc2c(c(CSc3nnc4ccccn34)c1)OCOC2		11 µM (active)
CCCN(CCC)S(=O)(=O)c1cc(CN2C(=O)c3cccnc3C2=O)ccc1OC		24.5 µM (active)
O=C(O)c1ccc(N2C(=O)c3cccc4c(C(=O)O)ccc(c34)C2=O)cc1		47.3 µM (active)
Cc1ccccc1OCC(=O)Nc1sc(C(=O)Nc2cccc(C)c2C)c(C)c1C#N		6.9 µM (active)
O=C(O)c1ccc(N=C2NC(=O)C(CO)(CO)S2)cc1	2.73% [at 44.7 µM] (inactive)	
O=C(Nc1ccccc1C(=O)O)c1ccc(NC(=O)C2CC2)cc1	-15% (inactive)	
CN(C)CCCn1c(SCC(=O)Nc2nc(-c3cccc(Br)c3)cs2)nc2ccccc2c1=O	-4.88% (inactive)	
CCN(CC)S(=O)(=O)c1ccc2c(c1)nc(SCc1nc3ccsc3c(=O)[nH]1)n2CC		0.275 µM (active)
Cc1nc2scc(C)n2c(=O)c1S(=O)(=O)N1CCN(c2ccccn2)CC1		30.9 µM (active)
Cc1ccc(-n2nnc3c(=O)n(CC(=O)NCC4CCCO4)cnc32)cc1 (stereo unspecified)		30.9 µM (active)

SMILES	activation	Potency
O=c1c2ccccc2cnn1Cc1n[nH]c(=S)n1-c1ccc(F)c(Cl)c1		15.5 µM (active)
CCc1nn(CC(=O)NCCCN2CCOCC2)c(=O)c2cc3sccc3n12	22.1% (inactive)	
COc1ccc(CC(=O)N/N=C/c2cccnc2)cc1OC	-3.6% (inactive)	
COC(=O)Cn1cnc2c(C#N)c3n(c2c1=O)CCCC3		30.9 µM (active)
CC(NC(=O)c1ccccc1NC(=O)c1ccco1)C(=O)O (stereo unspecified)	4.16% [at 125 µM] (inactive)	
Cc1cc(C)c(NC(=O)CS(=O)CC(=O)Nc2ccc(F)cc2F)c(C)c1 (stereo unspecified)	4.28% (inactive)	
O=C(O)c1cc(-c2ccco2)nc2ccc(Br)cc12		17.3 µM (active)
CC(=O)Nc1cccc(NC(=O)CSc2nc3c(c(=O)n(C)c(=O)n3C)n2C)c1		34.6 µM (active)
O=C1CN(c2nc3ccccc3n3cnnc23)CC(=O)N1CCc1ccccc1	9.22% [at 44.7 µM] (inactive)	
Cc1cccc2cc(C#N)c(SCC(=O)NCc3cccs3)nc12		19.4 µM (active)
Cc1ccc(-c2ccc3nnc(SCC(=O)NCC4CCCO4)n3n2)cc1 (stereo unspecified)	-9.14% (inactive)	
CCOC(=O)CNC(=O)CSc1ccc2nnc(-c3cccnc3)n2n1	-13.2% (inactive)	
COc1ccc(C(=O)Nc2ccc(S(=O)(=O)Nc3onc(C)c3C)cc2)c(OC)c1		9.43 µM (active)
O=C(Nc1ccccc1C(=O)N1CCN(c2ccccc2)CC1)c1ccco1	-2.96% [at 125 µM] (inactive)	
O=C(Nc1ccccc1C(=O)NCCc1ccccc1)c1ccco1	0.452% [at 125 µM] (inactive)	
